Consider 14 compounds from PubChem BioAssay (NCATS).

Where “and” joins values, the source holds several entries; their conditions need not be identical. Equal values may be shown once. Results filed as inconclusive are left out. Calls of active or inactive are those of the source. The call rests on the fitted dose curve; in most records, active means well fitted curve in the direction sought with a large enough effect; inconclusive means small, poorly fitted or top-dose-only effect, or another doubt; inactive means no such curve, though single readings can be large; an effect the other way counts as inactive or inconclusive.

Assay [1] is described as follows: qHTS of pediatric cancer cell lines to identify multiple opportunities for drug repurposing: Primary screen for SK-N-MC cells (AID 1347093). Further: potency means the concentration at half of the fitted maximal effect. The method in brief: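 Metabolically active cells were quantified by ATP-dependent luminescence (CellTiter-Glo, 15 min at room temperature) following 48 h treatment. Cells had been plated at 500-1,000 per well and settled for 5 h beforehand.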

Assay [2] in a line: qHTS of pediatric cancer cell lines to identify multiple opportunities for drug repurposing: Primary screen for BT-37 cells (AID 1347094). Further: potency means the concentration at half of the fitted maximal effect. The method in brief:
(§1)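 CRCs from 8- or 11-point titrations (lowest final 0.59 nM NPC, 0.78 nM MIPE). Cell viability: CellTiter-Glo after 48 h incubation, 15 min room-temperature development, luminescence imaging.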
On the technique in general: qHTS replaces the single test concentration by a dilution series.

Assay [3] in a line: qHTS of pediatric cancer cell lines to identify multiple opportunities for drug repurposing: Primary screen for NB-EBc1 cells (AID 1347095). Further: potency means the concentration at half of the fitted maximal effect. The method in brief:
as §1

Assay [4] in a line: qHTS of pediatric cancer cell lines to identify multiple opportunities for drug repurposing: Primary screen for SK-N-SH cells (AID 1347098). Further: nearly all actives have a fitted effect of over 65% in size. Further: potency means the concentration at half of the fitted maximal effect. The procedure, abridged:
(§2)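 Cells (500-1,000/well) rested 5 h, then received compounds for 48 h; metabolically active cells were measured by CellTiter-Glo luminescence. Final concentrations spanned up to 46 µM (MIPE, 11-point) or 0.59 nM-46 µM (NPC, 8-point) in primary screens, 11-point in follow-ups.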

Assay [5] is described as follows: qHTS of pediatric cancer cell lines to identify multiple opportunities for drug repurposing: Primary screen for OHS-50 cells (AID 1347103). Further: nearly all actives have a fitted effect of over 40% in size. Further: potency means the concentration at half of the fitted maximal effect. The method in brief: as §2
Assay [6] in a line: qHTS of pediatric cancer cell lines to identify multiple opportunities for drug repurposing: Primary screen for control Hh wild type fibroblast cells (AID 1347106).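 Further: series mostly up to about 46 µM; a drop in luminescence marks cytotoxicity and a rise apparent proliferation; nearly all actives have a fitted effect of over 55% in size.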 The procedure, abridged: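 Viability after 48 h compound treatment at 37C, 500-1,000 cells/well, read as ATP luminescence with CellTiter-Glo. Primary screens used 11-point (MIPE, 0.78 nM-46 µM) or 8-point (NPC, 0.59 nM-46 µM) final concentrations; follow-up screens used 11-point dilutions.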

Assay [7] is described as follows: qHTS of pediatric cancer cell lines to identify multiple opportunities for drug repurposing: Primary screen for Rh30 cells (AID 1347107). Further: series mostly up to about 46 µM; nearly all actives have a fitted effect of over 75% in size. The procedure, abridged:
as §2

Assay [8] can be described thus: qHTS of pediatric cancer cell lines to identify multiple opportunities for drug repurposing: Primary screen for Rh41 cells (AID 1347108). Further: nearly all actives have a fitted effect of over 70% in size. Further: potency means the concentration at half of the fitted maximal effect. The procedure, abridged: as §1
The nature of assay [9]: qHTS of pediatric cancer cell lines to identify multiple opportunities for drug repurposing: Primary screen for A673 cells (AID 1347092). Further: nearly all actives have a fitted effect of over 45% in size. Further: potency means the concentration at half of the fitted maximal effect. The method in brief:
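A673 cells (500-1,000 cells/well in growth media) were pre-incubated 5 h at 37 degrees C, then exposed to compounds for 48 h. Viability was read as CellTiter-Glo luminescence; concentration-response curves came directly from the primary screen.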

A short description of assay [10]: qHTS of pediatric cancer cell lines to identify multiple opportunities for drug repurposing: Primary screen for NB1643 cells (AID 1347099). Further: nearly all actives have a fitted effect of over 50% in size. Further: potency means the concentration at half of the fitted maximal effect. The method in brief:
as §1

The nature of assay [11]: qHTS of pediatric cancer cell lines to identify multiple opportunities for drug repurposing: Confirmatory screen for SK-N-MC cells (AID 1347111).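 Further: cells exposed to compound for 48 h before the readout; nearly all actives have a fitted effect of over 70% in size.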 Further: potency means the concentration at half of the fitted maximal effect. The procedure, abridged:
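Seed 500-1,000 cells/well; rest 5 h at 37 degrees C. Pin-transfer compounds, 11-point titration. Incubate 48 h. Add CellTiter-Glo, 15 min RT, read luminescence.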

Assay [12] in a line: qHTS of pediatric cancer cell lines to identify multiple opportunities for drug repurposing: Confirmatory screen for BT-12 cells (AID 1347112). Further: nearly all actives have a fitted effect of over 55% in size. The method in brief: as §2
Assay [13] is described as follows: qHTS of pediatric cancer cell lines to identify multiple opportunities for drug repurposing: Primary screen for U-2 OS cells (AID 1347096). Further: nearly all actives have a fitted effect of over 50% in size. The procedure, abridged:
as §2

Assay [14] can be described thus: qHTS of pediatric cancer cell lines to identify multiple opportunities for drug repurposing: Primary screen for Saos-2 cells (AID 1347097). Further: nearly all actives have a fitted effect of over 40% in size. Further: potency means the concentration at half of the fitted maximal effect. The procedure, abridged: as §1
Assay [15] can be described thus: qHTS of pediatric cancer cell lines to identify multiple opportunities for drug repurposing: Primary screen for BT-12 cells (AID 1347101). Further: nearly all actives have a fitted effect of over 25% in size. Further: potency means the concentration at half of the fitted maximal effect. The procedure, abridged:
as §2

Assay [16] can be described thus: qHTS of pediatric cancer cell lines to identify multiple opportunities for drug repurposing: Primary screen for RD cells (AID 1347104). Further: nearly all actives have a fitted effect of over 55% in size. Further: potency means the concentration at half of the fitted maximal effect. The procedure, abridged: as §1
Assay [17] in a line: qHTS of pediatric cancer cell lines to identify multiple opportunities for drug repurposing: Primary screen for LAN-5 cells (AID 1347100). Further: potency means the concentration at half of the fitted maximal effect. The procedure, abridged:
as §2

Assay [18] is described as follows: qHTS of pediatric cancer cell lines to identify multiple opportunities for drug repurposing: Primary screen for Rh18 cells (AID 1347102). Further: nearly all actives have a fitted effect of over 65% in size. The method in brief: as §2
Assay [19] can be described thus: qHTS of pediatric cancer cell lines to identify multiple opportunities for drug repurposing: Primary screen for MG 63 (6-TG R) cells (AID 1347105). Further: nearly all actives have a fitted effect of over 50% in size. Further: potency means the concentration at half of the fitted maximal effect. The method in brief:
as §1

A short description of assay [20]: qHTS of pediatric cancer cell lines to identify multiple opportunities for drug repurposing: Confirmatory screen for NB1643 cells (AID 1347109). Further: nearly all actives have a fitted effect of over 45% in size. The procedure, abridged:
as §2

As to `COc1ccccc1[C@H](c1cccc2ccccc12)[C@@](C)(C#N)C(=O)N1CCC(c2cccc(C(F)(F)F)c2)CC1`, the Potency was 1.18 µM (active) in assay [1]; 17.2 µM (active) in [2]; 6.62 µM (active) in assay [3]; 19.2 µM (active) in assay [4]; 1.09 µM (active) in assay [5]; 5.9 µM (active) in assay [8]. For the same compound, the Potency entry in [6] and in [7] was “inactive” in each case.
As for `Cn1cnc2c(F)c(Nc3ccc(Br)cc3Cl)c(C(=O)NOCCO)cc21`, the Potency is 2.35 µM (active) in assay [9], 9.35 µM (active) in [10] and 14.8 µM (active) in assay [8]. For the same compound, the Potency entry in assay [5], in [6], in [11] and in assay [12] was “inactive” throughout.
On to `CC(=O)NC(C)c1ccc(Oc2ccc(OC(C)C)cc2)cc1` (centres undefined), for which the Potency in assay [9] is 23.5 µM (active); in assay [14], 18.7 µM (active); in assay [15] it was 19.3 µM (active); in [5] it was 21.7 µM (active). Besides, the Potency result in assay [13], in [4] and in assay [6] was “inactive” each time.
With `Cn1cc(-c2ccc3nnc(C(F)(F)c4ccc5ncccc5c4)n3n2)cn1`, the Potency result in [9], in assay [13], in assay [10], in assay [16] and in assay [6] was “inactive” each time.
For `COc1cc(F)c(F)c(Nc2ccc(I)cc2F)c1NS(=O)(=O)C1(C[C@H](O)CO)CC1`, the Potency in [1] is 16.6 µM (active). Besides, the Potency entry in assay [2], in assay [3], in assay [10], in assay [17], in assay [18] and in [19] was “inactive” throughout. Also, the Potency result in assay [6] is “inactive”.
As for `CCOC(=O)N1CCC(=C2c3ccc(Cl)cc3CCc3cccnc32)CC1`, the Potency is 23.5 µM (active) and 26.6 µM (active) in assay [9]; 20.9 µM (active) in assay [3]; 30.7 µM (active) in [4]; 24.3 µM (active) and 21.9 µM (active) in assay [5]; 29.9 µM (active) in [16]; 13.3 µM (active) in [19]. Moreover, the Potency in [8] was 23.5 µM (active) and 23.7 µM (active). In addition, the Potency entry in [13] and in [6] was “inactive” throughout.
Take `COCC(=O)NCC=Cc1ccc2ncnc(Nc3ccc(Oc4ccc(C)nc4)c(C)c3)c2c1`: the Potency in assay [9] is 4.69 µM (active); in assay [14], 16.6 µM (active); in assay [10], 20.9 µM (active); in [17] it was 18.7 µM (active); in [15] it was 19.3 µM (active); in [5], 19.3 µM (active). Besides, the Potency result in assay [13], in assay [19] and in assay [6] was “inactive” throughout.
Consider `OC[C@H](Cc1ccccc1)Nc1nc(Oc2ccc3c(c2)CCC3)nc2c1ncn2Cc1ccc(-c2ccccc2)cc1`, for which the Potency entry in assay [9], in assay [13], in [4], in assay [17], in assay [18] and in assay [19] was “inactive” throughout. Moreover, the Potency result in assay [6], in assay [7], in [8], in assay [20] and in assay [12] was “inactive” throughout. Also, the Potency in assay [11] is 2.33 µM (active).
Consider `Nc1nc2ccc(OC(F)(F)F)cc2s1`, for which the Potency entry in [3], in assay [13], in assay [4], in [10], in [18] and in assay [16] was “inactive” throughout. Also, the Potency entry in assay [19], in assay [6], in assay [7], in assay [8], in [11] and in [12] was “inactive” throughout.
As to `CCOC(=O)N[C@@H]1CC[C@@H]2[C@@H](C1)C[C@H]1C(=O)O[C@H](C)[C@H]1[C@@H]2C=Cc1ccc(-c2cccc(F)c2)cn1`, the Potency in assay [1] is 16.6 µM (active); in assay [14], 5.9 µM (active); in assay [4], 21.5 µM (active); in assay [10], 16.6 µM (active). Moreover, the Potency entry in assay [18], in assay [19] and in assay [6] was “inactive” in each case.
Take `COc1cccc2cc(-c3nc(C4CCC(C(=O)O)CC4)n4ncnc(N)c34)[nH]c12` (centres undefined): the Potency was 1.66 µM (active) in assay [3], 0.344 µM (active) in assay [15] and 0.109 µM (active) in assay [5]. Also, the Potency result in assay [10], in [17], in [7], in assay [20] and in assay [11] was “inactive” in each case.
With `NCCCC(N)(C(=O)O)C(F)F` (centres undefined), the Potency result in [2], in [3], in [13], in assay [14], in assay [4] and in assay [17] was “inactive” throughout. Also, the Potency entry in assay [15], in [18], in [5], in [16], in assay [19] and in [6] was “inactive” throughout. For the same compound, the Potency result in [7], in assay [8], in assay [20], in assay [11] and in assay [12] was “inactive” in each case.
With `COc1ccc(CCN2CCN(CCCc3ccccc3)CC2)cc1OC`, in [1], the Potency was 18.7 µM (active). Besides, the Potency result in assay [13], in assay [4], in assay [18], in assay [19], in [6] and in assay [7] was “inactive” throughout. Further, the Potency result in [8] was “inactive”.
For `COc1ccc2nc(S(=O)Cc3ncc(C)c(OC)c3C)[nH]c2c1` (centres undefined), the Potency entry in assay [2], in [3], in [13], in assay [14], in assay [4] and in assay [17] was “inactive” each time. Further, the Potency result in assay [18], in [16], in assay [19], in assay [6], in [7] and in assay [8] was “inactive” in each case.
